# TSHR antagonist – Antagonists of the Thyroid Stimulating Hormone Receptor: HTS campaign | activity change, negative = inhibition, % at 11.5 µM | AID 504810, 2011 | Thyrotropin receptor (Homo sapiens), P16473 | TSHR-expressing cells, TSH-stimulated cAMP HTRF, 2 h; stronger effect = lower value | hit rate 0.2% among 330,000;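 active = activity change below a set negative limit, meaning inhibition stronger than a set level, cut at about -70% in these data; inconclusive = activity change between two set negative limits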; also: % is scaled to controls: 0 for no effect and ±100 for the full control effect
#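 Read-out is FRET at 665 nm (cryptate excitation 337 nm) from a cryptate-tagged anti-cAMP antibody, competed by cell cAMP against cAMP-d2. Compounds are tested on freshly harvested TSHR cells challenged with 4nM TSH (EC80) for 2 hours at 37 deg C.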
# Akt phos inh – HTS Assay for Inhibitors of Akt Phophorylation: Primary Screen | Neuro2A IGF-stimulated pAkt S473 HTRF, 20 min; stronger effect = lower value | hit rate 0.32% among 360,000 | activity change, % for hits at 50 µM; in the data active = activity change below about -80%; inconclusive = mostly about -51% to -80%; also: % is scaled to controls: 0 for no effect and ±100 for the full control effect
#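 Neuro2A cells in DMEM with 0.5% FBS, overnight at 37 deg C, given compound at single 50 µM final, then IGF (6 nM final) for 20 min at 37 deg C. Lysed; phospho-Akt Ser473 by HTRF after 24 h, 665/615 ratio.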
# LDHA inh – qHTS assay for inhibitors of human lactate dehydrogenase | activity change, % (values are at about 110 or 230 µM) | hit rate 0.15% among 480,000 | purified LDHA, NADH/diaphorase-resazurin fluorescence; stronger effect = lower value | AID 1347041, 2019 | L-lactate dehydrogenase A chain (Homo sapiens), P00338; in the data active = activity change below about -30%; inconclusive = mostly about -25% to -30%;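 also: plate controls were DMSO wells for no effect and wells without enzyme for full effect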
#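 Human LDH5 at 2 nM final in Tris HCl pH 7.4 with 0.06 mM NADH and 0.2 mM pyruvate, reacted 5 minutes at room temperature. Remaining NADH coupled via diaphorase/resazurin; resorufin fluorescence read at 0 and 20 minutes, normalized to enzyme-free and DMSO wells.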
# Glioma ERSR ind – qHTS for Inducers of the Endoplasmic Reticulum Stress Response (ERSR) in Human Glioma: qHTS | hit rate 0.02% among 420,000 | Potency, µM, for inactives: at the top dose activation, hits mostly activators | U87-MG GRP78 promoter luciferase reporter, 16 h; also: potency is read from the fitted curve at half-maximal effect; series mostly up to about 76 µM; % of control where 0% means no effect; nearly all actives have a fitted effect of over 35% in size
#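 ERSR induction read as luciferase luminescence (Bright-Glo, 10 min at room temperature) in stably transfected human U87-MG glioma cells exposed to compounds for 16 h, using GRP78 as sensor.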
# RGS4 inh – Inhibitors of Regulator of G Protein Signaling (RGS) 4: qHTS. Potency, µM (highest dose often 114 µM), for the others: at the highest dose activity change, negative = inhibition, usual class: inhibitors. hit rate 0.039% among 390,000. Transcreener GDP fluorescence polarization, RGS4-accelerated GTP hydrolysis. Regulator of G-protein signaling 4 (Homo sapiens), P49798; also: potency is read from the fitted curve at half-maximal effect; % is scaled to controls: 0 for no effect and ±100 for the full control effect; nearly all actives have a fitted effect of over 75% in size
# Target sequence (P49798 whole entry, looked up): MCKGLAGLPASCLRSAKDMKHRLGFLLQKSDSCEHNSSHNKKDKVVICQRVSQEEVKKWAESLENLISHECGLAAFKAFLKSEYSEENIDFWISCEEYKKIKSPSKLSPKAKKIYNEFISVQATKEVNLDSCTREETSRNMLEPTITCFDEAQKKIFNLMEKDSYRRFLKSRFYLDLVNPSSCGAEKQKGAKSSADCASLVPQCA
#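 MLSMR compounds (23 nl, pin-transferred) preincubated 10 min at room temperature with a 500nM (2x) first reagent, then RGS4 at 900nM (2x) plus Transcreener GDP mix added; fluorescence polarization (620/688 nm) read before and after 90 min at 30 °C.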
# TCR act – Activators of T cell receptors: qHTS campaign; primary human leukocytes, anti-CD3, IL-2 HTRF, 48 h; Potency, µM (series often up to 9.22 µM), for the others: top-dose activation of IL-2 secretion, usual class: activators; 330,000 tested, under 10 active; AID 504894, 2011; also: % of control where 0% means no effect
#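 Readout: HTRF IL-2, Eu-cryptate/d2 antibody pair, 320nm excitation, 665nm emission. Stimulus: a-CD3 beads, no co-stimulation. Cells: primary human leukocytes. Exposure: 48 hr with compound.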
# An asterisk follows results filed as active; i = inactive; u = inconclusive; x = not tested or not shown; ! = not active in a repeat; [ ] = dose if it differs, or a comment. Sampled rows, rich in hits. Any-hit rate of the full collection: about 0.55%. Unless noted, calls follow the shape of the dose curve; as a rule, active = well fitted curve in the direction sought with a large enough effect; inconclusive = small, poorly fitted or top-dose-only effect, or another doubt; inactive = no such curve, though single readings can be large; an effect the other way counts as inactive or inconclusive.
SMILES,TSHR antagonist,Akt phos inh,LDHA inh,Glioma ERSR ind,RGS4 inh,TCR act
Cc1sc(NC2CCCC2)nc1-c1ccc(NS(C)(=O)=O)cc1,x,x,-1,x,x,x
Cc1ccc(N2C(=O)C3C4C=CC(C4)C3C2=O)cc1 (stereo not given),-1,i,-1,1%,-38%,-2%
CN(C)c1nc(N(C)C)nc(N(C#N)CCOc2ccccc2)n1,-7,-111%*,-1,0%,7%,-1%[46.1 µM]
C=C[C@]1(C)CC(=O)[C@@]2(O)[C@@]3(C)C(O)CCC(C)(C)C3C(O)C(OC(C)=O)[C@@]2(C)O1 (stereo not given in full),x,x,x,-3%,x,x
CCCCCOC(=O)c1c(C)oc2c1cc(NS(=O)(=O)c1cccs1)c1ccccc12,x,x,15,x,x,x
NC(C(=O)O)c1cccnc1 (stereo not given),x,x,6,x,x,x
O=C(CSc1nnc(-c2cccnc2)o1)Oc1ccccc1,-9,i,-7,-3%,31%,-4%
COc1cc(S(=O)(=O)NC2CCCCC2)ccc1Cl,-2,-119%*,0,-3%,-5%,3%[46.1 µM]
CC1Sc2ccc(C(=O)NO)cc2NC1=O (stereo not given),x,x,8,x,x,x
COc1cc(NS(=O)(=O)c2ccc(C)cc2C)cc(OC)c1OC,-87*,i,5,-6%,-5%,-3%
O=C(COC(=O)c1cccnc1SCC(=O)NCc1ccccc1)NCc1ccccc1,-13,-89%*,4,-6%,-30%,4%
O=c1[nH]c2cc3c(cc2cc1CN(CC1CCCO1)S(=O)(=O)c1ccc(Cl)cc1)OCCO3 (stereo not given),85,x,-6,-3%,3%,0%
Cc1nn(C)c(C)c1CNCc1ccnc(N2CCOCC2)c1,x,x,-1,x,x,x
CCCCNc1cc(=O)n(C)c(=O)n1C,4,i,-8,-1%,-2%,-5%
C=CCNC(=O)C1CCN(S(=O)(=O)c2ccccc2)CC1,3,-95%*,-4,-3%,-14%,2%
COc1ccccc1SC(C(=O)NC1CC1)c1ccccc1 (stereo not given),x,x,-4,x,x,x
CCc1ccc(/C=C2/SC(=S)NC2=O)cc1,u,x,x,-2%,-15%[56.9 µM],x
CCOc1ccc2c(c1)cc(C(=O)NCc1ccco1)n2C,x,x,8,x,x,x
CN(Cc1ccccc1)Cc1nc2c(c(=O)n(C)c(=O)n2C)n1CCc1ccccc1,x,i,-31*!,-2%,12%,5%
Cc1cccc(NC(=O)c2cc(=O)c3ccccc3o2)n1,-18,-116%*,-13,9%,13%,8%
Cc1oc2cc(OCCN3CCN(CCO)CC3)ccc2c(=O)c1-c1ccc(Br)cc1,x,x,4,x,x,x
CCc1ccc(NC(=O)c2ccc3c(=O)n4c(nc3c2)CCCCC4)cc1,-28,i,-3,6%,14%[56.9 µM],5%
CSC1=C(C#N)C(c2ccc(C)cc2)C2=C(CCCC2=O)N1 (stereo not given),9,i,-2,-5%,-15%[11.4 µM],0%
CC(CCC(C)C(C)(C)C)[C@@H]1CC[C@H]2C3C[C@H](OS(O)(=S)=S)[C@H]4C[C@H](OS(O)(=S)=S)[C@@H](OS(O)(=S)=S)C[C@]4(C)[C@H]3CC[C@]12C (stereo not given in full) (tested in a mixture with another compound),-83*,i,-94*,-4%,-131%,7%
Cc1ccc(NC(=O)CC2CS(=O)(=O)CC2CC(=O)Nc2ccc(C)c(C)c2)cc1C (stereo not given),-8,-121%*,-5,-1%,-1%[11.4 µM],-6%
SMILES,TSHR antagonist,Akt phos inh,LDHA inh,Glioma ERSR ind,RGS4 inh,TCR act
CCn1nnc(NC(=O)c2cccnc2)n1,15,i,-2,-3%,-54%,1%
Cc1ccccc1C1=Nn2c(nnc2-c2ccco2)SC1,-1,i,-2,-3%,20%,2%
Cc1[nH]c2ccccc2c1N=Nc1ccc(F)cc1,-18,i,-5,7%,11%,0%
COc1ccc(N(C(=O)c2ccco2)S(=O)(=O)c2cccs2)cc1,2,-113%*,-2,u,4%,1%
CN(C)CCNCc1ccc(OC2CCCC2)cc1,0,-114%*,-9,-6%,6%,x
CC(C)(C)OC(=O)N[C@@H](Cc1ccccc1)c1nnc(S(=O)(=O)Cc2ccccc2)o1,-32,x,x,x,x,x
Cc1ccc(S(=O)(=O)c2c(C)c(C)n(Cc3ccco3)c2N)cc1,x,x,5,x,x,x
O=C(Nc1nc(-c2ccc3ccccc3c2)cs1)C1CCN(S(=O)(=O)c2cccs2)CC1,-10,i,-30*,0%,-16%,10%[46.1 µM]
Cc1cccc(-n2ncc3c(NCCCN4CCCC4=O)ncnc32)c1,23,-106%*,0,-2%,32%,2%
Cc1ccc(Nc2nnc(-c3ccc(C)c(S(=O)(=O)NC(C)(C)CO)c3)c3ccccc23)c(C)c1,x,x,1,x,x,x
COc1ccc(C2=CC(c3ccc(OC)c(OC)c3)n3nnnc3N2)cc1 (stereo not given),x,x,6,x,x,x
CC1CCN(C(=O)C(=O)N2CCN(c3nc(-c4ccco4)c4c(c3C#N)CC(C)(C)OC4)CC2)CC1,x,x,14,x,x,x
COc1cc2c(cc1OC)CN(CC(=O)Nc1ccc(S(=O)(=O)N(C)C)cc1)CC2,5,i,-10,-3%,13%,-3%
Cc1nc2ccccc2n1CC(=O)N/N=C\C=C\c1ccccc1,-81*,i,-6,-3%,-29%,7%
O=c1c(-c2nnc(SCc3ccc(Cl)cc3Cl)o2)cccn1Cc1ccccc1,9,-94%*,-4,-3%,u,5%
CCCCCCCNc1cccc(C)c1,-2,i,3,-3%,-19%,0%
Cc1ccc(Cl)cc1NC(=O)Nc1cn(CC(C)C)c(=O)c2ccccc12,x,x,-40*,-2%,-35%,x
COc1ccccc1N1C(=O)CCC1(C#N)c1ccccc1 (stereo not given),x,-107%*,-2,-3%,-44%,-45%
C=CCOc1ccc(CNn2cn[nH]c2=S)cc1OCC,-18,-82%*,2,-1%,-18%,x
CCOC(=O)/C=C/SC(S/C=C/C(=O)OCC)=C(C#N)C(N)=O,x,x,11,x,x,x
c1ccc(-c2nnc3ccc(SCc4ccco4)nn23)cc1,x,x,0,x,x,x
O=C(Nc1ccc2c(c1)nc1n2CCN(Cc2ccccc2)C1)NC1CCCCC1,2,-90%*,-5,-2%,-19%,x
O=C(CSc1nnc(CNC(=O)c2c(F)cccc2Cl)o1)NCc1ccc2c(c1)OCO2,x,-107%*,-6,-6%,-21%,2%
COC(=O)c1ccc(NC(=O)C2CC(=O)N(c3cc(C)ccc3C)C2)cc1 (stereo not given),4,-105%*,-3,-2%,-26%,1%
CCn1cc([N+](=O)[O-])c(C(=O)Nc2cc(C)on2)n1,x,-113%*,-4,-6%,-3%,-6%

# Source: PubChem BioAssay (National Center for Advancing Translational Sciences (NCATS))
